According to PubChem BioAssay (EPA / NIEHS):
“And” between values parts separate entries of the source, which are not always exact repeats. Equal values may be shown once. Records with an inconclusive call do not appear. The source made the active and inactive calls. The calls were made as follows, unless noted: active = hit-call score of the fitted dose curve at least 0.9, where 1 is the maximum; inactive = score below 0.9.

read-out: CD69, CD69 (gene 969); assay: BSK_LPS_CD69: BioMAP Diversity Plus: LPS Assay for CD69 Biomarker Activity (AID 2284303); conditions: primary human HUVEC with PBMC
Summary of the method: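 Human umbilical vein endothelial cells co-cultured with PBMC under LPS stimulation, chemical exposure 24 h; cell-surface CD69 measured by ELISA and fitted in the positive direction versus DMSO.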

Question: With O=C1CCCN1CCO as the compound, how does the outcome read?
Answer: The outcome was “inactive”.

Question: For CO[Si](OC)(OC)c1ccccc1, which outcome is on record?
Answer: Its outcome is “inactive”.

Question: Which AC50 does the source give for CCOC(=O)c1ccccc1C(=C1C=C(Br)C(=O)C(Br)=C1)c1cc(Br)c(O)c(Br)c1 here?
Answer: Its AC50 is 8.66 µM (active) and 7.45 µM (active).

Question: For Nc1ccc(N)c(Cl)c1, which AC50 is on record?
Answer: The AC50 was 4.71 µM (active) and 1.81 µM (active).

Question: With C=C[Si](OC(C)=O)(OC(C)=O)OC(C)=O as the compound, how does the outcome read?
Answer: Its outcome is “inactive”.

Question: For CN1C(=O)N(C)C(O)C1O (centres undefined), which outcome is on record?
Answer: Its outcome is “inactive”.

Question: For CCCCC(CC)COCC1CO1 (centres undefined), which outcome is on record?
Answer: The outcome was “inactive”.

Question: With O=C(c1ccc(O)cc1)c1ccc(O)cc1O as the compound, how does the outcome read?
Answer: The outcome was “inactive”.

Question: Which outcome does the source give for CCO[Si](C)(OCC)OCC here?
Answer: Its outcome is “inactive”.

tested on: IYD (gene 389434); assay: CCTE_GLTED_hIYD: CCTE's human Iodotyrosine Deiodinase (xIYD) Inhibition Assay, Great Lakes Toxicology and Ecology Division (GLTED) Lab (AID 2284317; active = hit-call score of the fitted dose curve at least 0.9, where 1 is the maximum;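 also: cell-free human IYD enzyme made in baculovirus insect cells; iodide freed from monoiodotyrosine measured by cerium arsenite color change at 420 nm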); conditions: not given
Summary of the method: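 Absorbance change at 420 nm from the iodide-catalysed cerium-arsenic reaction reports free iodide released by human IYD from monoiodotyrosine. Enzyme, substrate and chemical are incubated 3 h; loss of signal is fitted relative to DMSO baseline.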

Question: With CCCCCCCC/C=C\CCCCCCCC(=O)OCCO as the compound, how does the AC50 read?
Answer: Its AC50 is 128 µM (active).

Question: For CCCCCCCCCCCCCOP(=O)(O)O, which AC50 is on record?
Answer: Its AC50 is 40.2 µM (active).

Question: With O=C(Nc1cccc(C(F)(F)F)c1)c1cc(Br)cc(Br)c1O as the compound, how does the AC50 read?
Answer: The AC50 was 100 µM (active).

Question: For Oc1ccc(Cl)cc1Cc1cc(Cl)ccc1O, which AC50 is on record?
Answer: The AC50 was 100 µM (active).

Question: Which AC50 does the source give for CCN(CCC#N)c1ccc(N=Nc2c(Cl)cc([N+](=O)[O-])cc2Cl)cc1 here?
Answer: The AC50 was 152 µM (active).

Question: Which AC50 does the source give for CCCCCCCC[N+](C)(CCCCCCCC)CCCCCCCC here?
Answer: Its AC50 is 27.2 µM (active).

Question: For CCCCCCCC/C=C\CCCCCCCC(=O)O, which AC50 is on record?
Answer: The AC50 was 41 µM (active).

Question: For O=C(Nc1ccccc1)c1ccccc1O, which outcome is on record?
Answer: Its outcome is “inactive”.

Question: For CCCCC/C=C\C/C=C\CCCCCCCC(=O)OC, which outcome is on record?
Answer: The outcome was “inactive”.

Question: For O=S(=O)(O)c1ccccc1C=Cc1ccc(-c2ccc(C=Cc3ccccc3S(=O)(=O)O)cc2)cc1, which AC50 is on record?
Answer: Its AC50 is 100 µM (active).

Question: Which outcome does the source give for CC(C)(C)c1ccc(-c2ccc(C(C)(C)C)cc2)cc1 here?
Answer: The outcome was “inactive”.

Question: For CC/C=C\C/C=C\C/C=C\CCCCCCCC(=O)O, which outcome is on record?
Answer: Its outcome is “inactive”.

tested on: not listed separately; assay: CCTE_Mundy_HCI_iCellGluta_NOG_NeuriteLength: CCTE's Neurite Outgrowth Assay in iCellGluta cells for Neurite Length, Mundy Lab (AID 2284318; active = hit-call score of the fitted dose curve at least 0.9, where 1 is the maximum); conditions: not given
Summary of the method: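 Automated high-content imaging of betaIII-tubulin (Alexa Fluor-488) and Hoechst-stained cells gave neurite length, normalized to the DMSO baseline.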

Question: For Nc1ncn([C@@H]2O[C@H](CO)[C@@H](O)[C@H]2O)c(=O)n1, which AC50 is on record?
Answer: The AC50 was 7.87 µM (active).

Question: With CC1(C)S[C@@H]2[C@H](NC(=O)COc3ccccc3)C(=O)N2[C@H]1C(=O)O as the compound, how does the outcome read?
Answer: The outcome was “inactive”.

Question: With N[C@H]1C(O)O[C@H](CO)[C@H](O)[C@@H]1O (some centres undefined) as the compound, how does the outcome read?
Answer: Its outcome is “inactive”.

tested on: not listed separately; assay: CCTE_Deisenroth_5AR_NBTE_donor: CCTE's 5alpha-reductase NanoBRET Target Engagement Assay […], Deisenroth Lab (AID 2284319); conditions: actives raise or lower the signal
Summary of the method: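 In this secondary endpoint, donor luminescence from SRD5A2-NanoLuc in transfected HEK293T flags artifacts. Test chemical (10 nM - 29.9 uM) is present five hours, tracer the last two; mock-tracer wells run plate-matched; data fitted bidirectionally against DMSO.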

Question: With Oc1ccc(Cl)cc1Cc1cc(Cl)ccc1O as the compound, how does the outcome read?
Answer: Its outcome is “inactive”.

Question: With CCN(CCC#N)c1ccc(N=Nc2c(Cl)cc([N+](=O)[O-])cc2Cl)cc1 as the compound, how does the outcome read?
Answer: The outcome was “inactive”.

Question: With C1CN(SSN2CCOCC2)CCO1 as the compound, how does the outcome read?
Answer: The outcome was “inactive”.

Question: For CCCCCCCC[N+](C)(CCCCCCCC)CCCCCCCC, which AC50 is on record?
Answer: Its AC50 is 11.4 µM (active).

Question: With CCCc1ccc(OC)cc1 as the compound, how does the outcome read?
Answer: The outcome was “inactive”.

Question: For COC(=O)c1c(C)cc(O)c(C)c1O, which outcome is on record?
Answer: Its outcome is “inactive”.

Question: With Cc1ccc(C(C)c2ccc(C)c(C)c2)cc1C as the compound, how does the outcome read?
Answer: The outcome was “inactive”.

Question: Which outcome does the source give for CCCCCCCC/C=C\CCCCCCCC(=O)O here?
Answer: Its outcome is “inactive”.

Question: Which outcome does the source give for CN(C)c1ccc(C(=N)c2ccc(N(C)C)cc2)cc1 here?
Answer: Its outcome is “inactive”.

Question: With CC1=NN(c2cc(S(=O)(=O)O)ccc2Cl)C(=O)C1N=Nc1ccccc1 (centres undefined) as the compound, how does the outcome read?
Answer: Its outcome is “inactive”.
